Only some compounds are listed: those with a hit (about 1.9% of all), similar ones and a draw of the others.
RXFP1 ag: qHTS Assay for Agonists of the Relaxin Receptor RXFP1; HEK293T-RXFP1 cAMP TR-FRET, 30 min; response scale: percent of porcine relaxin response, buffer zero; actives 0.3% (n = 370,000); AID 2676, 2010; Potency, µM (doses to about 57.5 µM), for inactives: at the top dose activation, hits mostly activators; further: potency means the concentration at half of the fitted maximal effect; on the % scale 0 is the no-effect control and ±100 the full control effect; nearly all actives have a fitted effect of over 60% in size
Target sequence (Q9HBX9 whole entry, looked up): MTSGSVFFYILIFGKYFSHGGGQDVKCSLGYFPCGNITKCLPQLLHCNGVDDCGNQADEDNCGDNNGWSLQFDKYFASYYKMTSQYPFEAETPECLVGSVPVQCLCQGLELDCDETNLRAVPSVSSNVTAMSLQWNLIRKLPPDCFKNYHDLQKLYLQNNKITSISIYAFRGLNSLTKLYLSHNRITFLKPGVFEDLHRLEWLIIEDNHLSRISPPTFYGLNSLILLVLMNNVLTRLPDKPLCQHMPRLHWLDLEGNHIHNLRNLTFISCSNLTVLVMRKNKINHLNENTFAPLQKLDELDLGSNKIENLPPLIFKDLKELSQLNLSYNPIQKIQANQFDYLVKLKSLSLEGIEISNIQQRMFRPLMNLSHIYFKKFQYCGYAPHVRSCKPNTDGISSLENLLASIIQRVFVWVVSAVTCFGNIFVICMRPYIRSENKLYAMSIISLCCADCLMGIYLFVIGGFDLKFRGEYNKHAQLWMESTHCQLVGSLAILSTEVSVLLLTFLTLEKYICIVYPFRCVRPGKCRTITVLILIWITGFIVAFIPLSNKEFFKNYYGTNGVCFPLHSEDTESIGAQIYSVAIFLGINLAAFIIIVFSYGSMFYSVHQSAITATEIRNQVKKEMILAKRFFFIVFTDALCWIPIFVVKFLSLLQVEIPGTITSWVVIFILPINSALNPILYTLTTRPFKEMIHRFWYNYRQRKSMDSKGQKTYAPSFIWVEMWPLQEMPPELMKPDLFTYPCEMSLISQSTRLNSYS
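HEK293T cells stably expressing RXFP1 were pretreated with the PDE4 inhibitor Ro 20174, exposed to compounds for 30 min at 37C, lysed, and cAMP was read by TR-FRET. Data normalized to buffer (basal) and 29 nM porcine relaxin (100%).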
IL2 activator: qHTS of IL-2 Activators. actives 0.065% (n = 360,000). activation, % (series mostly up to about 46 µM). IL-2 activation reporter assay, cell-based qHTS; stimulated with anti-CD3/CD4/CD28 beads; in transgenic mouse T cells. AID 652025, 2013; in the data active means activation above about 50%; inconclusive means mostly about 30% to 49%; further: 0% is about no effect
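Quantitative HTS in unstimulated transgenic mouse T cells, with memory T cells as non-tolerant control and PMA/ionomycin as tolerance-bypass control. Compound pretreatment lasted 60 minutes before 18 h bead stimulation; EGFP/DsRed fluorescence read.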
NPSR antag: qHTS Assay for Antagonists of the Neuropeptide S Receptor: cAMP Signal Transduction; Q6W5P4; actives 1% (n = 220,000); Potency, µM (series often up to 38.3 µM), without a hit: at the highest dose activity change, negative = inhibition, hits mostly inhibitors; CHO-NPSR cells, cAMP TR-FRET, antagonist mode; further: potency means the concentration at half of the fitted maximal effect; on the % scale 0 is the no-effect control and ±100 the full control effect; nearly all actives have a fitted effect of over 50% in size
BRCA1 expr up: qHTS Assay to Identify Small Molecule Activators of BRCA1 Expression; MCF7-BRCA1-FFLuc reporter, luminescence, 48 h; response scale: scaled: vehicle 0%, 10 µM genistein 100%; Potency, µM (doses to about 46.1 µM), without a hit: at the top dose activation, actives largely listed as activators; actives 1.1% (n = 380,000); AID 624202, 2012; further: potency means the concentration at half of the fitted maximal effect; nearly all actives have a fitted effect of over 80% in size
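MCF7-BRCA1-FFLuc cells, 2000/well in phenol-red-free MEM, attached 2 h then treated 48 h at 37 C. Luciferase luminescence read 15 min after reagent; normalized to genistein maximum activation (10microM) and DMSO, concentration-response fitted.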
RXFP1 antagonist: qHTS Assay for Antagonists of the Relaxin Receptor RXFP1; Relaxin receptor 1 (Homo sapiens), Q9HBX9; HEK293-RXFP1, relaxin-stimulated cAMP HTRF, 30 min; hits give low values; activity change, negative = inhibition, % at 57.5 µM; actives 0.59% (n = 350,000); AID 1259400, 2018;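 active means activity change of -60% or lower, but not beyond a set lower limit; inconclusive means change between -60% and -40%, or beyond the set limit; inactive means change above -40%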; further: on the % scale 0 is the no-effect control and ±100 the full control effect
Giardia kill: Small Molecules that selectively kill Giardia lamblia: qHTS | Giardia lamblia trophozoite viability | activity change, % at 7.66 µM, hits read low | actives 0.15% (n = 340,000); in the data active means activity change below about -80%; inconclusive means between about -30% and that limit;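 further: parasites exposed to compound for two days anaerobically before the ATP read; on the % scale 0 is the no-effect control and ±100 the full control effect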
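Luminescent ATP signal served as the viability read-out, measured 15-30 min after adding ATP detection reagent to trophozoites that had been incubated with compounds for 48 hrs at 37 deg C anaerobically at 100 cells/well.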
* hit, by the source's call; ? = inconclusive; . = no result given; [ ] = dose if it differs, or a comment. Unless noted, the call rests on the fitted dose curve; in most records, active means well fitted curve in the direction sought with a large enough effect; inconclusive means small, poorly fitted or top-dose-only effect, or another doubt; inactive means no such curve, though single readings can be large; an effect the other way counts as inactive or inconclusive.

SMILES	RXFP1 ag	IL2 activator	NPSR antag	BRCA1 expr up	RXFP1 antagonist	Giardia kill
O=c1c([N+](=O)[O-])cc(C(F)(F)F)cn1Cc1c(Cl)cccc1Cl	0.4%	0.6	1.5%[46.1 µM]	0.6%	2.8	-90.8*
Cc1ccc2oc(C(=O)Nc3ccc(S(=O)(=O)Nc4nccc(C)n4)cc3)cc(=O)c2c1	-0.1%	.	.	.	-1.8	.
O=C(Cc1ccccc1)Nc1ccc(NC(=O)c2ccco2)nc1	-1.8%	-0.9	-7.2%[46.1 µM]	5.62µM*	-1.9	2.7
N/C(=N\OC(=O)CCCc1ccccc1)c1ccccn1	3.0%	0.5	1.1%	11.2µM*	1.3	3.6
CCCc1cc(C(=O)N2CCCC(Cc3cccc(Cl)c3)(C(=O)OCC)C2)n(C)n1 (configuration not stated)	-7.0%	-1.5	.	30.0%	-63.7*	-7.3
CC(=O)N1CCOc2ccc(S(=O)(=O)NCCc3ccc(Cl)cc3)cc21	0.4%	-1.6	.	-1.7%	-67.6*	5.8
O=C(CSc1ncccn1)Nc1ccc2c(c1)CCC2	1.1%	0.1	8.2%	8.91µM*	3.2	-11.3
O=C(Nc1ccc(Cl)cc1)C1CCN(c2nc3ccccc3n3cccc23)CC1	3.3%	.	.	.	-6.4	.
CCC(Oc1ccc(F)cc1)C(=O)Nc1nc(-c2ccc(F)cc2)ns1 (configuration not stated)	1.4%	.	.	.	-87.3*	.
O=C(Nc1ccc(S(=O)(=O)Nc2nccs2)cc1)c1cccc(N2C(=O)c3ccccc3C2=O)c1	0.3%	-0.1	-4.1%	5.3%	-5.4	?
CCc1ccc(NC(=O)CSc2nc(-c3ccccc3)c(C#N)c(=O)[nH]2)cc1	25.1µM*	.	.	.	4.9	.
Cc1ccc(OCC(=O)c2cc(C)n(C3CC3)c2C)c([N+](=O)[O-])n1	1.3%	-0.2	-12.9%[46.1 µM]	0.1%	-15.3	-24.9
O=C(CCN1C(=O)/C(=C/c2ccccc2Cl)SC1=S)NNC(=O)c1ccccc1O	-3.8%	0.1	.	-43.3%	-70.6*	-21.4
CC(=O)Nc1ccc(NC(=O)Nc2cccc3ccccc23)cc1	0.4%	-0.5	.	6.2%	-13.0	-24.4
O=C(Nc1nc2c(s1)CCCC2)c1ccc2ncsc2c1	2.0%	-2.8	?	0.0%	.	3.6
CSc1ccc(/C=C/c2ccnc3ccccc23)cc1	.	.	.	4.47µM*	.	.
O=C(CSc1nnnn1Cc1ccccc1)c1ccccc1	3.6%	-1.7	-17.9%[46.1 µM]	12.6µM*	-0.9	-3.1
COc1cccc(N2CCN(c3ncnc4c3[nH]c3ccc(F)cc34)CC2C)c1 (configuration not stated)	5.4%	-0.9	2.51µM*	-83.4%	-69.1*	19.9
Oc1cccc(/C=N/N(Cc2ccccc2)c2ccccc2)c1	-1.5%	-1.4	-24.3%	-72.9%	-32.5	9.3
N=c1n(CC(=O)c2ccc([N+](=O)[O-])cc2)c2ccccc2n1Cc1ccc(Cl)cc1	0.0%	64.8*	?	-58.3%	.	-18.1
Cc1ccc(C(C)C)cc1NC(=O)Nc1ccc([N+](=O)[O-])cc1	-2.9%	-3.7	10µM*	-79.4%	-4.1	0.4
O=C(CSc1ncccn1)Nc1ccc2[nH]c(=O)[nH]c2c1	0.3%	3.2	.	-9.1%	-4.5	-0.2
O=C(/C=C/c1cccc2ccccc12)NCCC1=CCCCC1	0.7%	-1.8	-14.9%[46.1 µM]	11.2µM*	-5.3	-26.6
COc1ccc(C(CCNC(C)c2ccccc2)C(C)C)cc1 (configuration not stated)	-1.4%	-2.3	18.2%	-32.8%	?	-15.1
CCCCCOc1ccc(CSc2ncn[nH]2)cc1	0.4%	1.2	-4.1%	2.82µM*	14.6	-3.4
SMILES	RXFP1 ag	IL2 activator	NPSR antag	BRCA1 expr up	RXFP1 antagonist	Giardia kill
Cc1ccc([N+](=O)[O-])cc1N=Nc1c(C)[nH]n(C(N)=S)c1=O	1.0%	1.1	.	-19.2%	-2.2	24.2
Cc1ccc(F)cc1NC(=O)c1sc2ncn(CC(=O)N3CCN(c4ccccn4)CC3)c(=O)c2c1C	15.8µM*	0.6	.	-17.1%	11.7	38.7
O=C(CCCOc1ccccc1)Nc1ccc(Br)cc1	.	1.6	.	-3.6%	-10.8	-0.1
CCCCCC(=O)O[C@]1(C(C)=O)CC[C@H]2[C@@H]3CCC4=CC(=O)CC[C@]4(C)[C@H]3CC[C@@]21C	2.6%	-0.5	10µM*	-12.6%	-16.8	19.7
C[C@@H](c1ncncc1F)C(O)(Cn1cncn1)c1ccc(F)cc1F (some centres not stated)	.	.	.	.	-1.8	.
CCC(Sc1ncc(S(=O)(=O)c2ccc(C)cc2)c(=O)[nH]1)C(=O)Nc1cc(C)ccc1C (configuration not stated)	1.1%	.	.	0.3%	.	.
Fc1ccc2c(c1)Sc1ccc(Cl)cc1CC2N1CCN(CCC2OCCO2)CC1 (configuration not stated)	.	-0.6	.	-8.7%	-61.9*	-19.8
CC(=O)N(C)c1ccc(NC(=O)c2ccco2)cc1	-0.1%	1.0	8.5%[46.1 µM]	6.31µM*	9.7	-14.7
COc1cc(/C=C(\C#N)C(=O)Nc2cccc(C(=O)O)c2)ccc1OCc1ccc(C)cc1	-1.9%	-2.3	.	5.01µM*	-38.0	3.5
Cc1ccccc1CS(=O)(=O)c1ncc(Cl)c(C(=O)Nc2ccc(F)cc2)n1	-0.5%	-1.0	.	-79.9%	-103.5*	-9.9
O=C(Nc1ccc(Cl)cc1)/C(=C/c1cccc(O)c1)c1nc2ccccc2s1	-0.6%	-0.8	10µM*	-93.7%	-17.3	-20.1
Cc1ccc(-c2nn(CC(=O)Nc3cccc(C(F)(F)F)c3)c(=O)c3ccccc23)cc1	-0.5%	.	.	.	-9.6	.
COc1ccc2oc(C(=O)N(C)CCOc3ccccc3)c(C)c2c1	-0.1%	-0.9	.	11.2µM*	-7.6	-0.5
COc1ccc(NC(=O)/C(Cl)=C(/Cl)S(=O)Cc2ccccc2Cl)cn1 (configuration not stated)	0.1%	-1.3	5.01µM*	-92.5%	-117.5*	-11.6
O=C(Nc1nnc([C@@H]2C[C@H](O)[C@@H](CO)O2)s1)c1ccccc1Cl	.	0.6	.	38.5%	.	.
O=c1c2cc(-c3ccccc3)sc2ncn1-n1cccc1	3.3%	0.4	-3.0%[46.1 µM]	2µM*	0.1	-15.8
O=C(O)C1CCN(c2nc(-c3ccccc3)nc3c2oc2ccccc23)CC1	2.1%	0.3	-14.7%[46.1 µM]	12.9%	13.2	3.7
COc1ccc(C(=O)C[n+]2cccc3cc(Cl)ccc32)cc1	.	.	.	-44.7%	.	.
O=C(NCCCCc1ccccc1)c1cccc(Br)c1	-2.4%	0.1	.	39.4%	8.6	-23.3
Nc1nonc1C(=O)N/N=C/c1ccc(Br)o1	-0.3%	1.3	-13.3%	-15.8%	-9.9	0.3
Cc1nc(/C(N)=N/OC(=O)c2cccc(Cl)c2)c(C(F)(F)F)o1	-1.0%	0.2	-1.4%[7.67 µM]	-22.4%	0.0	7.4
CCSc1nnc(NC(=O)c2ccccc2)s1	1.8%	0.1	-3.7%	78.4%	-0.6	-3.0

Screens as filed in PubChem.
